# Measurements published in ChEMBL document CHEMBL1157539, “Thousands of chemical starting points for antimalarial lead identification” (Nature, 2010).
# Columns and labels:
# Format in all cases: functional
# Plasmodium falciparum [1] = assay: GSK_TCMDC: Inhibition of Plasmodium falciparum 3D7 in whole red blood cells, using parasite LDH activity as an index of growth. Test compounds present at 2uM
# Plasmodium falciparum [2] = assay: GSK_TCMDC: Inhibition of Plasmodium falciparum Dd2 in whole red blood cells, using parasite LDH activity as an index of growth. Test compounds present at 2uM
# HepG2 = assay: GSK_TCMDC: Percent inhibition of human HepG2 cell line. Test compounds present at 10uM.
SMILES,Inhibition (Plasmodium falciparum [1]) [%],Inhibition (Plasmodium falciparum [2]) [%],Inhibition (HepG2) [%]
CS(=O)(=O)c1cccc(-c2cnc3[nH]cc(-c4ccc(CCC(=O)O)cc4)c3c2)c1,97,99,1
CSc1ccc(C=CC(=O)NC(=O)c2ccccc2O)cc1,97,96,2
O=C(/C=C/c1ccc(Cl)c(Cl)c1)NCCCCCCN1CCN(C(=O)Nc2ccc(OC(F)F)cc2)CC1,91,15,44
CCC(CO)NCC(O)Cn1c2ccc(Br)cc2c2cc(Br)ccc21 (configuration not stated),100,87,18
COc1cccc(CCNCCCCCCNCCc2ccc(Cl)cc2)c1.Cl,100,3,32
CNc1ccc(CNCc2ccc(-c3ccc(-c4nc5cc(F)ccc5[nH]4)cc3)cc2)cc1.O=C(O)C(F)(F)F,100,95,38
CC(CN1CCN(C)CC1)C(=O)Nc1ccc(-c2cccc(-c3nc4ccccc4[nH]3)c2)cc1 (configuration not stated),94,81,4
NC1CCN(Cc2cccc(-c3ccc(-c4nc5ccccc5[nH]4)cc3)c2)C1.O=C(O)C(F)(F)F (configuration not stated),100,58,24
Cc1cc2nc(-c3ccc(OCC(=O)NCc4cccc(C(F)(F)F)c4)cc3)[nH]c2cc1C,94,1,4
COc1cc(CNC[C@@H](O)[C@H](Cc2ccccc2)NC(=O)c2cc(OC(C)C)cc(N3CCCCS3(=O)=O)c2)cc(OC)c1.Cl,100,94,7
O=c1cc(NCCCNCc2cccc(OC(F)(F)F)c2)[nH]c2ccccc12,97,72,0
Cc1ccc(O)cc1Nc1ccnc2ccc(-c3cccc(CN(C)C)c3)cc12,100,99,0
O=C(Nc1cccc(F)c1)N(Cc1ccc(-c2ccc(CN3CCNCC3)cc2)cc1)C1CCN(Cc2ccccc2)CC1.O=C(O)C(F)(F)F,100,53,18
O=C(O)C(F)(F)F.OCC1CCN(Cc2ccc(-c3cccc(-c4nc5cc(F)ccc5[nH]4)c3)cc2)CC1,100,25,14
COc1ccc(Nc2nccc(N3CCC(NC(=O)Nc4ccc5c(c4)OCO5)C3)n2)cc1 (configuration not stated),98,57,27
CC1(C)C(=O)Nc2ccccc2N1C(=O)CN1CCN(c2ccccc2O)CC1,92,72,7
Br.CC1(C)N=C(N)N=C(N)N1OCc1cccc2c1ccc1ccccc12,95,97,63
CC1CCc2sc(-c3nnc(SC(C)C(=O)N4CCCC4)o3)cc2C1 (configuration not stated),93,94,1
CCCCCc1cc(O)c2c(c1)OC(C)(C)C=C2C1=CCN(Cc2ccsc2)CC1,98,48,20
CCCC(C)NC(=O)[C@H](Cc1ccccc1)NC(=O)c1ccc(O)c(-c2ccc(OC)cc2)c1 (some centres not stated),85,1,12

SMILES,Inhibition (Plasmodium falciparum [1]) [%],Inhibition (Plasmodium falciparum [2]) [%],Inhibition (HepG2) [%]
O=C(/C=C/c1ccc(-c2nc3cc(F)c(F)cc3[nH]2)cc1)NCc1ccc(Cl)c(Cl)c1,100,24,14
O=C(Nc1ccc(Br)cc1)N1CCC(n2c(-c3ccccc3)nc3cccnc32)CC1,90,86,36
Cc1cc(-c2cccc(CNCCc3ccc(Cl)cc3)c2)cnc1N.Cl,90,3,19
COc1ccc(C(=O)Nc2ccc(Cl)cc2C(=O)Nc2ccncc2)cc1,91,29,7
COc1ccccc1CN1CCC(CNC(=O)c2cc(-c3ccc(N(C)C)cc3)cs2)C1.O=C(O)C(F)(F)F (configuration not stated),82,16,17
Cc1nnc(NC(=O)c2cn(-c3ccccc3)nc2-c2ccccc2C)o1,93,87,37
O=C(O)C(F)(F)F.Oc1ccc(CCNc2nc(NCCCOc3ccccc3-c3cccc(C(F)(F)F)c3)nc(N3CCNCC3)n2)cc1,93,5,24
CCOc1ccc(-c2nonc2NC(=O)c2ccco2)cc1OCC,97,77,3
O=c1cc(NCCC(CNCc2ccoc2)NCc2cc(Br)cc(Br)c2)[nH]c2ccccc12 (configuration not stated),92,28,0
COc1ccc(NC(=O)c2cn(-c3ccc(C(C)(C)C)cc3)nc2C)cc1N1CCN(C)CC1,96,71,33
Cc1ccc(Nc2nc(C)cc(NCc3ccc(-n4ccnc4)cc3)n2)cc1,100,100,33
COc1ccc2nccc([C@@H](O)CN3CCC(NCc4ccc5c(c4)oc(=S)n5C)CC3)c2c1.O=C(O)/C=C/C(=O)O,100,68,14
COc1ccc(C(=O)Nc2ccc(Nc3nc(C)cc(N(C)C)n3)cc2)c(OC)c1,100,72,34
COc1ccc2nccc([C@@H](O)CN3CCC(NCCc4c[nH]c5ccccc45)CC3)c2c1.O=C(O)C(=O)O,98,77,0
Cl.N=C(N)NN=C1C=Cc2cccc3cccc1c23,100,49,9
CCOC(=O)c1ccc(NC(=O)N[C@@H](Cc2ccccc2)C(=O)NC2CCN(Cc3ccc(O)cc3)C2)cc1 (some centres not stated),95,2,7
CC(C)(C)c1ccc(CNC(=O)c2ccc(-c3nc4ccc(Cl)cc4[nH]3)cc2)cc1,93,2,14
Cc1cccc2nc(-c3cccc(-c4ccc(NC(=O)c5ccc(=O)[nH]n5)cc4)c3)[nH]c12,100,27,18
O=C(NC1CCN(CCN2CCC(c3ccccc3C(F)(F)F)CC2)CC1)c1ccc(-c2ccc(Cl)cc2)cc1,100,68,39
CCCN(CCC)C(C)CCC(C)Nc1c2ccc(Cl)cc2nc2ccc(OC)cc12.Cl (configuration not stated),100,99,41

SMILES,Inhibition (Plasmodium falciparum [1]) [%],Inhibition (Plasmodium falciparum [2]) [%],Inhibition (HepG2) [%]
COc1ccc(-c2cccc(NC(=O)c3cccc(C#N)c3)c2)cc1CNC(C)C.O=C(O)C(F)(F)F,100,51,22
CN(C)Cc1ccc(-c2cc3c(-c4ccc(CN(C)C)cc4)ccnc3[nH]2)cc1.O=C(O)C(F)(F)F,100,96,86
Cl.c1ccc2c(NCCCCCCNc3ccnc4ccccc34)ccnc2c1,100,12,43
COc1ccc(C(=O)O)cc1OCc1ccccc1,99,0,0
FC(F)(F)c1ccc2[nH]c(-c3ccc(-c4cccc(CN5CCC(CCN6CCCCC6)CC5)c4)cc3)nc2c1.O=C(O)C(F)(F)F,100,96,100
Cc1nc2sccn2c1C(=O)NCCc1ccccc1Cl,96,1,6
CCOc1ccc2ccccc2c1C(=O)Nc1cc(C)nn1-c1nc(C)cc(=O)[nH]1,93,86,28
Cl.N#Cc1ccc2c(c1)CCN(CCC1CCC(NC(=O)/C=C/c3cccc4ccccc34)CC1)CC2 (configuration not stated),96,12,16
C=CCc1ccccc1OCC(O)CN(C1CCCCC1)C1CCCCC1.Cl (configuration not stated),93,84,50
CCCNCc1ccc(-c2ccc(CN(CCOC)C(=O)[C@H]3CCCO3)cc2)nc1.O=C(O)C(F)(F)F,98,6,1
Cc1ccc(NC(=O)c2ccc(C(=O)NC3CCN(CC4CCCCC4)CC3)cc2)cc1.O=C(O)C(F)(F)F,93,0,36
Cc1ccc(S(=O)(=O)n2nccc2-c2c(-c3ccc(Cl)cc3)noc2C)cc1,97,97,0
Cc1cc(-c2ccc(NC(=O)N3CCc4cc(Br)c(N5CCN(C)CC5)cc43)cc2)ccc1C#N,99,56,100
Cc1cc(NCCC(=O)Nc2ccccc2)nc(NCC2CCCCC2)n1.O=C(O)C(F)(F)F,100,62,14
O=C(NC1CCN(Cc2ccccc2O)C1)c1ccc(-c2ccccc2)cc1.O=C(O)C(F)(F)F (configuration not stated),99,25,0
CS(=O)(=O)O.N#Cc1ccc(CNCCCCCCNCc2ccc(C#N)c3ccccc23)c2ccccc12,100,96,51
O=C(Nc1ccsc1)Nc1cccc(-c2ccc(-c3nc4cc(C(F)(F)F)ccc4[nH]3)cc2)c1,99,36,45
Cc1cccc2nc(-c3ccc(-c4cccc(C(=O)NCCc5cn(C)cn5)c4)s3)[nH]c12,92,17,27
CN(C)c1cccc2c1nc(-c1ccco1)n2CC1CCCN1.O=C(O)C(F)(F)F (configuration not stated),86,46,0
